In PubChem BioAssay (NCATS):
“And” between values parts separate entries of the source, which are not always exact repeats. Equal entries are not always repeated. Records with an inconclusive call do not appear. The source made the active and inactive calls. Calls come from the whole dose curve; as a rule, active = well fitted curve in the direction sought with a large enough effect; inconclusive = small, poorly fitted or top-dose-only effect, or another doubt; inactive = no such curve, though single readings can be large; an effect the other way counts as inactive or inconclusive.

Key:
[1] = qHTS of pediatric cancer cell lines to identify multiple opportunities for drug repurposing: Confirmatory screen for A673 cells (AID 1347110); settings: A673 Ewing sarcoma cell viability; series mostly up to 45.9 µM;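 note: cells exposed to compound for 48 h before the viability read; nearly all actives have a fitted effect of over 65% in size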
Outline: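 A673 cells seeded at 500-1,000 cells/well, rested 5 h, then dosed; primary MIPE 11-point (0.78 nM to 46 µM), NPC (0.59 nM to 46 µM); confirmatory 11-point. CellTiter-Glo luminescence after 48 h.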

[2] = qHTS of pediatric cancer cell lines to identify multiple opportunities for drug repurposing: Confirmatory screen for SK-N-MC cells (AID 1347111); settings: SK-N-MC cell viability; series mostly up to 45.9 µM;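 note: cells exposed to compound for 48 h before the readout; nearly all actives have a fitted effect of over 70% in size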
Outline: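 Seed 500-1,000 cells/well; rest 5 h at 37 degrees C. Pin-transfer compounds, 11-point titration. Incubate 48 h. Add CellTiter-Glo, 15 min RT, read luminescence.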

[3] = qHTS of pediatric cancer cell lines to identify multiple opportunities for drug repurposing: Confirmatory screen for BT-12 cells (AID 1347112); settings: BT-12 rhabdoid tumor cells, viability; series mostly up to 45.9 µM;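 note: viability read after 48 h of compound exposure; nearly all actives have a fitted effect of over 55% in size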
Outline: (§1)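 Cells (500-1,000/well) rested 5 h, then received compounds for 48 h; metabolically active cells were measured by CellTiter-Glo luminescence. Final concentrations spanned up to 46 µM (MIPE, 11-point) or 0.59 nM-46 µM (NPC, 8-point) in primary screens, 11-point in follow-ups.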

[4] = qHTS of pediatric cancer cell lines to identify multiple opportunities for drug repurposing: Confirmatory screen for LAN-5 cells (AID 1347113); settings: LAN-5 neuroblastoma cell viability; series mostly up to 45.9 µM; note: nearly all actives have a fitted effect of over 65% in size
Outline: as §1

[5] = qHTS of pediatric cancer cell lines to identify multiple opportunities for drug repurposing: Confirmatory screen for DAOY cells (AID 1347114); settings: DAOY medulloblastoma cells viability, cytotoxicity qHTS; series mostly up to 45.9 µM; note: nearly all actives have a fitted effect of over 65% in size
Outline: (§2)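 Viability measured as metabolically active cells via CellTiter-Glo luminescence following 48 hours of compound exposure, 11-point dilutions in confirmatory testing. 500-1,000 cells/well plated 5 hours before dosing; controls were DMSO and 2.3 µM bortezomib.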

[6] = qHTS of pediatric cancer cell lines to identify multiple opportunities for drug repurposing: Confirmatory screen for SJ-GBM2 cells (AID 1347116); settings: SJ-GBM2 glioblastoma cells, viability; series mostly up to 45.9 µM; note: nearly all actives have a fitted effect of over 60% in size
Outline: as §2

[7] = qHTS of pediatric cancer cell lines to identify multiple opportunities for drug repurposing: Confirmatory screen for BT-37 cells (AID 1347117); settings: BT-37 pediatric cancer cells, viability; series mostly up to 45.9 µM; note: nearly all actives have a fitted effect of over 55% in size
Outline: as §1

[8] = qHTS of pediatric cancer cell lines to identify multiple opportunities for drug repurposing: Confirmatory screen for TC32 cells (AID 1347118); settings: TC32 Ewing sarcoma cells viability qHTS; series mostly up to 45.9 µM;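 note: cells exposed to compound for 48 h before the read; nearly all actives have a fitted effect of over 65% in size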
Outline: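 Luminescent ATP read-out (CellTiter-Glo) of metabolically active TC32 cells after 48 h exposure. Concentration-response curves came from 11-point (MIPE, 0.78 nM–46 µM) or 8-point (NPC, 0.59 nM–46 µM) primary titrations; follow-up used 11 points.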

[9] = qHTS of pediatric cancer cell lines to identify multiple opportunities for drug repurposing: Confirmatory screen for MG 63 (6-TG R) cells (AID 1347119); settings: MG-63 (6-TG resistant) osteosarcoma viability; series mostly up to 45.9 µM; note: nearly all actives have a fitted effect of over 55% in size
Outline: as §1

[10] = qHTS of pediatric cancer cell lines to identify multiple opportunities for drug repurposing: Confirmatory screen for U-2 OS cells (AID 1347122); settings: U-2 OS osteosarcoma cell viability; series mostly up to 45.9 µM; note: nearly all actives have a fitted effect of over 65% in size
Outline: as §1

[11] = qHTS of pediatric cancer cell lines to identify multiple opportunities for drug repurposing: Confirmatory screen for Rh41 cells (AID 1347123); settings: Rh41 rhabdomyosarcoma cells, viability/cytotoxicity qHTS; series mostly up to 45.9 µM;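 note: 48 h compound exposure; nearly all actives have a fitted effect of over 60% in size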
Outline: as §1

[12] = qHTS of pediatric cancer cell lines to identify multiple opportunities for drug repurposing: Confirmatory screen for RD cells (AID 1347124); settings: RD rhabdomyosarcoma cell viability; series mostly up to 45.9 µM
Outline: as §1

[13] = qHTS of pediatric cancer cell lines to identify multiple opportunities for drug repurposing: Confirmatory screen for Rh30 cells (AID 1347126); settings: Rh30 rhabdomyosarcoma cell viability; series mostly up to 45.9 µM; note: nearly all actives have a fitted effect of over 55% in size
Outline: as §1

[14] = qHTS of pediatric cancer cell lines to identify multiple opportunities for drug repurposing: Confirmatory screen for Saos-2 cells (AID 1347127); settings: Saos-2 osteosarcoma cell viability; series mostly up to 45.9 µM; note: nearly all actives have a fitted effect of over 60% in size
Outline: as §1

[15] = qHTS of pediatric cancer cell lines to identify multiple opportunities for drug repurposing: Confirmatory screen for OHS-50 cells (AID 1347128); settings: OHS-50 osteosarcoma cells viability; series mostly up to 45.9 µM
Outline: as §1

[16] = qHTS of pediatric cancer cell lines to identify multiple opportunities for drug repurposing: Confirmatory screen for SK-N-SH cells (AID 1347129); settings: SK-N-SH neuroblastoma cell viability; series mostly up to 46.1 µM;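 note: cells exposed to compound for 48 h before viability read; nearly all actives have a fitted effect of over 60% in size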
Outline: as §1

[17] = biological target: N-terminal Xaa-Pro-Lys N-methyltransferase 1 (Homo sapiens) (UniProt Q9BV86); test: qHTS Assay for Inhibitors of N-terminal methyltransferase 1 (NTMT1): LOPAC validation of the NTMT1 SAHH-coupled ThioGlo3 Assay (AID 1347143); settings: recombinant NTMT1, SAHH-coupled ThioGlo3 fluorescence; series mostly up to 114 µM;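 note: SAH from peptide methylation measured as thiol fluorescence via SAHH coupling and ThioGlo3; nearly all actives have a fitted effect of over 70% in size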
Outline: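 Inhibition of NTMT1 methylation of peptide SPKRIA is followed by converting SAH with SAHH and labelling the released thiol with ThioGlo3. Plates are read at 340/450nm before and 30 min after reagent addition, both at room temperature.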

[18] = qHTS of pediatric cancer cell lines to identify multiple opportunities for drug repurposing: Confirmatory screen for control Hh wild type fibroblast cells (AID 1347121); settings: viability qHTS; series mostly up to 45.9 µM; note: nearly all actives have a fitted effect of over 70% in size
Outline: as §1

[19] = qHTS of pediatric cancer cell lines to identify multiple opportunities for drug repurposing: Confirmatory screen for Rh18 cells (AID 1347125); settings: Rh18 rhabdomyosarcoma cells, viability; series mostly up to 45.9 µM; note: nearly all actives have a fitted effect of over 55% in size
Outline: as §1

[20] = qHTS of pediatric cancer cell lines to identify multiple opportunities for drug repurposing: Confirmatory screen for NB-EBc1 cells (AID 1347115); settings: NB-EBc1 neuroblastoma cells, viability (cytotoxicity); series mostly up to 45.9 µM;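 note: cells exposed to compound for 48 h before the viability read; nearly all actives have a fitted effect of over 45% in size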
Outline: as §1

Measured: Potency
Potency is the fitted concentration of half-maximal effect.

N-terminal Xaa-Pro-Lys N-methyltransferase 1 (Homo sapiens), sequence (Q9BV86 whole entry, looked up): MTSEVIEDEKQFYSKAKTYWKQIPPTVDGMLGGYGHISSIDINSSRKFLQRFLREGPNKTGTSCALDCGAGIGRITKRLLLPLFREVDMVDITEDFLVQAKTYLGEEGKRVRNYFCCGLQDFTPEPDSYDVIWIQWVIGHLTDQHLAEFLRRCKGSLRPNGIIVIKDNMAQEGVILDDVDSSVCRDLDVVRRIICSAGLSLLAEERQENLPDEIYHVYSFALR

C[C@@H]1O[C@@H](O[C@H]2C[C@@H](O)[C@]3(CO)[C@H]4[C@H](O)C[C@]5(C)[C@@H](C6=CC(=O)OC6)CC[C@]5(O)[C@@H]4CC[C@]3(O)C2)[C@H](O)[C@H](O)[C@H]1O
inactive: [17]
active: [1] 329 nM and 282 nM | [2] 131 nM and 293 nM | [3] 131 nM and 147 nM | [4] 329 nM and 414 nM | [5] 73.7 nM and 56.2 nM | [6] 0.261 µM | [7] 65.7 nM and 92.8 nM | [8] 92.8 nM and 165 nM | [9] 104 nM and 117 nM | [10] 131 nM and 89.1 nM | [11] 46.5 nM and 39.8 nM | [12] 0.117 µM | [13] 0.165 µM | [14] 369 nM and 657 nM | [15] 0.0928 µM | [16] 132 nM and 79.4 nM

C[C@@H]1[C@@H](C(=O)C[C@H]2O[C@@H]3O[C@]4(C)CC[C@@H]5[C@H](C)CC[C@@H]([C@H]2C)[C@@]35OO4)O[C@@H]2O[C@]3(C)CC[C@H]4[C@H](C)CC[C@@H]1[C@@]24OO3
inactive: [5] | [18] | [19]
active: [1] 6.57 µM | [2] 2.93 µM | [3] 14700 nM | [7] 1.65 µM | [8] 9.27 µM | [11] 928 nM | [12] 0.737 µM | [13] 13.1 µM

Cc1sc2c(c1C)C(c1ccc(Cl)cc1)=N[C@@H](CC(=O)OC(C)(C)C)c1nnc(C)n1-2
active: [7] 1.31 µM | [8] 0.827 µM
inactive: [1] | [5] | [6] | [18] | [10] | [11] | [16]

C[C@H]1O[C@@H](O[C@H]2[C@@H](O)C[C@H](O[C@H]3[C@@H](O)C[C@H](O[C@H]4CC[C@@]5(C)[C@H](CC[C@@H]6[C@@H]5CC[C@]5(C)[C@@H](C7=CC(=O)OC7)CC[C@]65O)C4)O[C@@H]3C)O[C@@H]2C)C[C@H](O)[C@@H]1O
active: [1] 0.465 µM | [2] 0.131 µM | [3] 185 nM | [4] 0.233 µM | [5] 0.0657 µM | [6] 0.233 µM | [7] 0.0585 µM | [8] 0.0827 µM | [9] 0.0465 µM | [10] 165 nM | [11] 73.7 nM | [12] 0.104 µM | [13] 0.329 µM | [14] 1.04 µM | [16] 148 nM

N[C@@H](Cc1ccc(N(CCCl)CCCl)cc1)C(=O)O
active: [1] 16.5 µM | [2] 2.61 µM | [4] 5.22 µM | [5] 23.3 µM | [20] 5.85 µM | [6] 20.8 µM | [8] 9.27 µM | [9] 16.5 µM | [15] 26.1 µM | [16] 18700 nM
inactive: [18]

O=C1NCN(c2ccccc2)C12CCN(CC1COc3ccccc3O1)CC2 (stereo not drawn)
inactive: [17]

NCC1(CC(=O)O)CCCCC1
inactive: [17]

CC[N+](CC)(CC)CC
inactive: [17]

C[C@@H]1[C@@H](CC(C[C@H]2O[C@@H]3O[C@]4(C)CC[C@@H]5[C@H](C)CC[C@@H]([C@H]2C)[C@@]35OO4)C[S+](=O)([O-])c2ccc(COC(=O)N(C)C)cc2)O[C@@H]2O[C@]3(C)CC[C@H]4[C@H](C)CC[C@@H]1[C@@]24OO3 (stereo partly drawn)
active: [2] 0.293 µM | [3] 657 nM | [4] 1.04 µM | [5] 1.04 µM | [20] 0.928 µM | [6] 1.65 µM | [7] 0.233 µM | [8] 0.585 µM | [9] 2.33 µM | [18] 13.1 µM | [11] 82.7 nM | [13] 4.65 µM | [15] 0.233 µM

COC[C@@H](NC(C)=O)C(=O)NCc1ccccc1
inactive: [1] | [3] | [4] | [20] | [7] | [9] | [18] | [19] | [14] | [15] | [16]

CC[C@@H](CO)NC(=O)[C@@H]1C=C2c3cccc4[nH]cc(c34)C[C@H]2N(C)C1
active: [17] 25.1 µM

CC[C@@H](CO)NC(=O)[C@@H]1C=C2c3cccc4c3c(cn4C)C[C@H]2N(C)C1
active: [17] 56.2 µM

CCn1cc(C(=O)O)c(=O)c2ccc(C)nc21
inactive: [17]

CC(=O)[C@H]1CC[C@H]2[C@@H]3CC[C@H]4C[C@H](O)CC[C@]4(C)[C@H]3C(=O)C[C@]12C
inactive: [17]

O=c1[nH]c2ccccc2n1CCCN1CCC(n2c(=O)[nH]c3cc(Cl)ccc32)CC1
inactive: [17]
active: [1] 26.1 µM | [2] 5.22 µM | [4] 9.27 µM | [5] 23.3 µM | [20] 16.5 µM | [6] 13.1 µM | [7] 8.27 µM | [8] 3.29 µM | [9] 6.57 µM | [11] 16500 nM | [19] 9.27 µM | [13] 7.37 µM | [14] 10.4 µM | [15] 13.1 µM

Cn1c(CCCC(=O)O)nc2cc(N(CCCl)CCCl)ccc21
active: [2] 3.69 µM | [20] 13.1 µM | [8] 4.65 µM | [17] 56.2 µM
inactive: [3] | [4] | [6] | [18] | [12] | [19] | [15] | [16]

c1ccc(C2CC2)c(OCC2=NCCN2)c1
inactive: [17]

NCC(O)c1ccc(O)cc1 (stereo not drawn)
inactive: [17]

CCC1(C2=NCCN2)Cc2ccccc2O1 (stereo not drawn)
inactive: [17]

Cn1cc(C2=C(c3cn(C4CCN(Cc5ccccn5)CC4)c4ccccc34)C(=O)NC2=O)c2ccccc21
inactive: [3] | [18] | [10] | [15] | [16]

CC(CCc1ccccc1)NC(C)C(O)c1ccc(O)cc1 (stereo not drawn)
inactive: [17]

CC(=O)[C@H]1CC[C@H]2[C@@H]3CC[C@H]4C[C@](C)(O)CC[C@]4(C)[C@H]3CC[C@]12C
inactive: [17]

Cc1cccc(C)c1NC(=O)CN1CCCC1=O
inactive: [17]

NCC(CC(=O)O)c1ccc(Cl)cc1 (stereo not drawn)
inactive: [17]
